Among all 48,000 compounds or so, about 160 (0.33%) were called active. The entries come from a sample that favours actives as a whole. Values without a mark were called inactive.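 How the source made its calls: active means survival measured by cellular ATP above 50% at 15 µg/ml in the first screen; inactive means the rest.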
Assay: protection against thapsigargin ER stress killing – CSM14.1 cells, ATP luminescence, primary screen (AID 1010);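 further: cell death triggered by about 15 µM thapsigargin; ATP read 24 h after thapsigargin was added; plate controls were thapsigargin with DMSO for no effect and DMSO without thapsigargin for full effect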
Conditions: CSM14.1 thapsigargin ER stress survival, hits give high values, screened at 15 µg/mL (by protocol)
`Oc1c(/C=C2/C=Nc3ccccc32)sc(=S)n1Cc1ccccc1` showed a relative survival (cellular ATP) of 11%.
`Cn1cc(/C=C2/SC(=S)N(c3ccccc3)C2=O)c2ccccc21` gave a relative survival (cellular ATP) of 6.8%.
Work on `CC(=O)Nc1ccc(NC(=O)c2ccccc2-c2ccccc2C(=O)O)cc1` yielded a relative survival (cellular ATP) of 7.5%.
`Cc1ccc(C2=NNC(c3ccc(Cl)cc3Cl)S2)cc1` (centres undefined) showed a relative survival (cellular ATP) of -7.4%.
In the case of `O=C(Nc1ccc(Br)c(Cl)c1)C(c1ccccc1)c1ccccc1`, the relative survival (cellular ATP) is reported as 4.5%.
For `O=S(=O)(O)c1cc(-n2nc3ccc4c(S(=O)(=O)O)cccc4c3n2)ccc1/C=C/c1ccccc1`, the relative survival (cellular ATP) was 6.1%.
Work on `CC1(C)CC(=O)C2=C(C1)Nc1ccccc1N(C(=O)Cc1ccccc1)C2c1cccc(F)c1` (centres undefined) yielded a relative survival (cellular ATP) of 0.5%.
`O=C(CSc1nnc(-c2cccs2)n1-c1ccccc1)c1cccc([N+](=O)[O-])c1` showed a relative survival (cellular ATP) of -3.1%.
Compound `CCc1cccc(C)c1NC(=O)c1ccc(C)c([N+](=O)[O-])c1` has a relative survival (cellular ATP) of 0.4%.
Work on `COc1cc(OC)cc(C(=O)N2CCN(C)CC2)c1` yielded a relative survival (cellular ATP) of 4.1%.
`Cc1c(C#N)c2nc3ccccc3n2c(=O)/c1=C\c1c(O)n(-c2ccc(Br)cc2)[nH]c1=O` gave a relative survival (cellular ATP) of -1.2%.
With `COc1ccc(NC2SC(=O)NC2=O)cc1` (centres undefined) the relative survival (cellular ATP) was 11.7%.
For `O=C(NC(CO)(CO)CO)c1cccc(-c2ccc(O)cc2)c1`, the relative survival (cellular ATP) was -1.2%.
Compound `CC(=O)c1ccc(NC(=S)NC(NC(=O)N(C)C)C(Cl)(Cl)Cl)cc1` (centres undefined) has a relative survival (cellular ATP) of -1.5%.
`Clc1ccc(/C=N\N2CCN(C(c3ccccc3)c3ccccc3)CC2)cc1` gave a relative survival (cellular ATP) of 9.1%.
`OC1(C#Cc2ccccc2)CCN(Cc2ccccc2)CC1` showed a relative survival (cellular ATP) of -6%.
`COC(=O)C1=C(C)NC2=C(C(=O)CC(c3ccc(OC)c(OC)c3)C2)C1c1ccc(OC)c(OC)c1` (centres undefined) gave a relative survival (cellular ATP) of 8.8%.
Compound `COc1ccc(C2CC(=O)C3=C(C2)Nc2ccccc2NC3c2cc(F)ccc2F)cc1` (centres undefined) has a relative survival (cellular ATP) of -0.8%.
For `COc1ccc(C2CC(=O)C3=C(C2)Nc2ccccc2NC3c2ccc(SC)cc2)cc1` (centres undefined), the relative survival (cellular ATP) was 7.4%.
With `COC(=O)C1=C(C)NC2=C(C(=O)CC(c3ccc(OC)c(OC)c3)C2)C1c1ccccc1OCc1ccccc1` (centres undefined) the relative survival (cellular ATP) was 60.6% (active).
`COc1ccccc1/C=C1/SC(=S)N(CCC(=O)N2c3ccccc3Sc3ccc(Cl)cc32)C1=O` gave a relative survival (cellular ATP) of 10%.
Compound `C=CCc1c(C)nc(-c2ccccc2)nc1Nc1ccc(C(=O)O)cc1` has a relative survival (cellular ATP) of 0.2%.
Work on `O=C(Nc1ccc(Cc2ccncc2)cc1)C(c1ccccc1)c1ccccc1` yielded a relative survival (cellular ATP) of 43.5%.
Work on `O=C1OC(c2ccc(NC(=O)C(F)(F)F)cc2)(c2ccc(NC(=O)C(F)(F)F)cc2)c2ccccc21` yielded a relative survival (cellular ATP) of 6.6%.
In the case of `O=C(CCCN1C(=O)c2cccc3cccc(c23)C1=O)N1CCN(Cc2ccc3c(c2)OCO3)CC1`, the relative survival (cellular ATP) is reported as 77.5% (active).
With `N#Cc1ccc(/C=N/Nc2nc(-c3ccccc3)cs2)cc1` the relative survival (cellular ATP) was 5.1%.
`NNC(=O)c1n[nH]c2c1CCCCCCCCCC2` showed a relative survival (cellular ATP) of -1.8%.
For `NC1=NC(=O)/C(=C/c2ccc(OCc3cccc4ccccc34)cc2)S1`, the relative survival (cellular ATP) was 2.9%.
For `COC(=O)C(NC(=O)CCC1CCCCC1)C12CC3CC(CC(C3)C1)C2` (centres undefined), the relative survival (cellular ATP) was 13.9%.
`O=C(NNC(=O)c1cc(NC(=O)c2ccc([N+](=O)[O-])cc2)cc(C(=O)NNC(=O)c2ccccc2)c1)c1ccccc1` showed a relative survival (cellular ATP) of 10%.
`COc1ccccc1/C=N/NC(=O)c1cc(C23CC4CC(CC(C4)C2)C3)[nH]n1` showed a relative survival (cellular ATP) of 3%.
With `NC(=O)c1c(NC(=O)c2ccc(Br)cc2)sc2c1CCCCCC2` the relative survival (cellular ATP) was 3.1%.
`COc1cc(OC)c(C2NC(=S)NC(C)=C2C(=O)Nc2ccc(Cl)cc2)cc1OC` (centres undefined) showed a relative survival (cellular ATP) of 7.2%.
`COc1cc(NC(=O)c2cc(Cl)c(OC)c(Cl)c2)ccc1NC(=O)c1ccco1` showed a relative survival (cellular ATP) of -1.3%.
`CCOCCOC(=O)c1ccc(NC(=O)c2ccccc2C)cc1` showed a relative survival (cellular ATP) of 7.2%.
Work on `CCOc1nc(-c2ccccc2)cc(-c2ccc(Br)cc2)n1` yielded a relative survival (cellular ATP) of 1.9%.
In the case of `CCCCOC(=O)C1=C(C)NC2=C(C(=O)CC(c3ccccc3)C2)C1c1ccc(O)c([N+](=O)[O-])c1` (centres undefined), the relative survival (cellular ATP) is reported as 3.8%.
Compound `Cc1ccc(N(Cc2c(O)ccc3ccccc23)C(=O)c2cccc([N+](=O)[O-])c2)cc1` has a relative survival (cellular ATP) of -2.5%.
In the case of `COc1ccc(N2C(=O)/C(=C/c3cc(C)n(-c4ccc([N+](=O)[O-])cc4)c3C)C(=O)NC2=S)cc1`, the relative survival (cellular ATP) is reported as -5.8%.
For `COc1ccc(NC(=O)/C(C#N)=C/c2ccccc2[N+](=O)[O-])cc1`, the relative survival (cellular ATP) was 2.4%.
With `CCOc1cc(OCC)cc(C(=O)Nc2cc3nn(-c4ccc(OC)cc4)nc3cc2C)c1` the relative survival (cellular ATP) was 4.3%.
In the case of `O=C(O)CCN1C(=O)/C(=C/c2ccc(-c3cc(Cl)ccc3Cl)o2)SC1=S`, the relative survival (cellular ATP) is reported as 64% (active).
With `CCOc1ccc(/C=N/N2CCN(c3ccccc3OC)CC2)cc1OC` the relative survival (cellular ATP) was 5.2%.
With `Cc1ccc([N+](=O)[O-])cc1NC(=O)C12CC3CC(CC(C3)C1)C2` the relative survival (cellular ATP) was -1.4%.
With `O=C(CNC(=O)C(c1ccccc1)c1ccccc1)N/N=C/c1cn[nH]c1-c1ccccc1` the relative survival (cellular ATP) was 49.7%.
Compound `CN(C)c1cccc(C(=O)N2CCN(c3cccc(Cl)c3)CC2)c1` has a relative survival (cellular ATP) of -2.8%.
Compound `Cc1cc(OCC(=O)Nc2ccccc2C(N)=O)cc(C)c1Cl` has a relative survival (cellular ATP) of 2.7%.
`COC(=O)C1=C(C)NC2=C(C(=O)c3ccccc32)C1c1ccc(-c2ccc([N+](=O)[O-])cc2C)o1` (centres undefined) showed a relative survival (cellular ATP) of 7.6%.
For `O=c1[nH]c(=S)n(-c2cccc(Cl)c2)c(O)c1/C=C1/C=CC=N1`, the relative survival (cellular ATP) was 8.4%.
`COc1cc(OC)cc(C(=O)Nc2ccc3nn(-c4ccc(F)cc4)nc3c2)c1` showed a relative survival (cellular ATP) of 4%.
Work on `CCOc1cc(C=C2C(=O)c3ccccc3C2=O)ccc1OCc1ccc(Cl)cc1Cl` yielded a relative survival (cellular ATP) of 11.4%.
Work on `Cc1[nH]n(-c2ccccc2)c(=O)c1C(c1ccc(C(F)(F)F)cc1)c1c(C)[nH]n(-c2ccccc2)c1=O` yielded a relative survival (cellular ATP) of 4.8%.
`COc1ccc(C2CC(=O)C3=C(C2)Nc2ccccc2NC3c2cccc(Cl)c2)cc1` (centres undefined) showed a relative survival (cellular ATP) of 6.7%.
`Cc1nnc(N2C(=O)c3ccc(-c4nc5ccccc5c(=O)o4)cc3C2=O)s1` showed a relative survival (cellular ATP) of 5.9%.
`C/C(CC(=O)Nc1cccc2ccccc12)=N\NC(=O)c1ccoc1C` gave a relative survival (cellular ATP) of 5.7%.
Work on `Cc1nn(C(=O)C23CC4CC(CC(C4)C2)C3)c(C)c1Sc1ccc([N+](=O)[O-])cc1` yielded a relative survival (cellular ATP) of 6.7%.
`CC1(C)Nc2ccc(OC(=O)c3ccccc3Br)cc2-c2c1ssc2=S` showed a relative survival (cellular ATP) of -1%.
`CCN(CC)S(=O)(=O)c1ccc(NC(=O)c2ccc(OC)c(I)c2)cc1` showed a relative survival (cellular ATP) of 0.8%.
In the case of `Cc1ccc(-c2[nH]ncc2/C=N/NC(=O)c2ccc(Br)cc2)cc1`, the relative survival (cellular ATP) is reported as 3.5%.
Work on `C=CCOc1cccc(/C=N/NS(=O)(=O)c2ccc(Cl)cc2)c1` yielded a relative survival (cellular ATP) of 3.1%.
`CCCCc1ccc(/C=N/Nc2ccc([N+](=O)[O-])cc2)s1` showed a relative survival (cellular ATP) of 5%.
With `CC(N=Cc1ccccc1O)C12CC3CC(CC(O)(C3)C1)C2` (centres undefined) the relative survival (cellular ATP) was -0.1%.
Compound `NS(=O)(=O)c1ccc(CCNC(=O)c2cccs2)cc1` has a relative survival (cellular ATP) of -2.4%.
With `Cc1ccc(NC(=O)CC2Nc3cc(C)c(C)cc3NC2=O)cc1` (centres undefined) the relative survival (cellular ATP) was 6.1%.
`CCN1C(=O)/C(=C/c2ccc(NC(=O)c3ccc4ncccc4c3)cc2)SC1=S` gave a relative survival (cellular ATP) of 8.8%.
With `COc1ccccc1-n1cnc2cc(NC(=O)c3ccccc3)ccc21` the relative survival (cellular ATP) was 97.4% (active).
For `CCc1c(C)sc(NC(=O)CCc2ccc(OC)cc2)c1C#N`, the relative survival (cellular ATP) was 4.9%.
Compound `CCO/N=C1/CC(c2ccccc2)Cc2onc(C)c21` (centres undefined) has a relative survival (cellular ATP) of 13.2%.
`O=C(Nc1cccc(Br)c1)c1ccc(N2C(=O)c3cccnc3C2=O)cc1` showed a relative survival (cellular ATP) of 4.6%.
Compound `O=C(NCCc1ccccc1)/C(=C/c1ccc(-c2cccc([N+](=O)[O-])c2)o1)NC(=O)c1ccccc1` has a relative survival (cellular ATP) of 8.1%.
With `CCN(C(=O)c1sc(NC(=O)c2ccc(Cl)cc2)c(C#N)c1C)C1CCCCC1` the relative survival (cellular ATP) was 2.3%.
`O=S(=O)(/N=C/c1ccccc1)c1cccs1` gave a relative survival (cellular ATP) of 1.2%.
`O=C(O)c1cc(-c2ccc(/C=N/Nc3ccc(Cl)c(Cl)c3)o2)ccc1Cl` gave a relative survival (cellular ATP) of -2.2%.
Work on `CCOC(=O)CCc1c(C)nc2c(C)c(-c3ccc(C)cc3)[nH]n2c1=O` yielded a relative survival (cellular ATP) of 8.2%.
For `CSCCOC(=O)COc1ccc(/C=N/NC(=O)c2ccc(CN3CCOCC3)cc2)cc1`, the relative survival (cellular ATP) was 9.5%.
For `CC(=O)Nc1ccc(C(=O)N2CCN(c3ccccc3)CC2)cc1`, the relative survival (cellular ATP) was -6.3%.
Compound `O=C1S/C(=C/c2ccccc2F)C(=O)N1CNc1ccccc1Br` has a relative survival (cellular ATP) of 2.5%.
In the case of `CCOC(=O)C1=NN(C(=O)c2ccc(Cl)cc2)C(O)(C(C)(C)C)C1` (centres undefined), the relative survival (cellular ATP) is reported as 11.8%.
`COc1cc(OC)cc(C(=O)Nc2cccc(S(N)(=O)=O)c2)c1` gave a relative survival (cellular ATP) of -2.7%.
For `COc1cc(C2Nc3ccc4ccccc4c3C3=C2C(=O)CC(C)(C)C3)c(Br)cc1O` (centres undefined), the relative survival (cellular ATP) was 1.3%.
Work on `CCN(CC)c1ccc(Nc2nc(-c3sc(C)nc3C)cs2)cc1` yielded a relative survival (cellular ATP) of 49.2%.
For `CC(C)(C)C(=O)CN1C2=NCCN2c2ccccc21`, the relative survival (cellular ATP) was -3.6%.
In the case of `O=c1nc2cc3[nH]c4c(=O)c5ccccc5c4[nH]c3cc2n1`, the relative survival (cellular ATP) is reported as 12.2%.
Compound `COC(=O)C1=C(C)NC2=C(C(=O)CC(c3ccccc3)C2)C1c1cccc(I)c1` (centres undefined) has a relative survival (cellular ATP) of 22.6%.
In the case of `COCCCN1C(=O)c2cccc3cccc(c23)C1=O`, the relative survival (cellular ATP) is reported as 0.8%.
`COc1ccc(C(=O)NC(N2CCCCC2)C(Cl)(Cl)Cl)cc1OC` (centres undefined) gave a relative survival (cellular ATP) of 3.6%.
In the case of `CCn1c(C(O)c2cc(OC)ccc2OC)nc2ccccc21` (centres undefined), the relative survival (cellular ATP) is reported as 1.7%.
Work on `CCOC1CC(c2ccccc2)=NN1c1ccccc1` (centres undefined) yielded a relative survival (cellular ATP) of 2.7%.
With `O=C(NCCCCOc1ccccc1)C(O)(c1ccccc1)c1ccccc1` the relative survival (cellular ATP) was 5.8%.

From PubChem BioAssay AID1010 (Sanford-Burnham Center for Chemical Genomics, 2008)
